Read-outs that look alike come from different tables or passages of the source. Screen size: about 13,000 compounds; about 3,200 (25%) showed an effect of 50% or more. This is one part of the list.
System: P. falciparum stage V gametocytes
Set-up: BacTiter-Glo ATP luminescence viability of purified stage V gametocytes in 384-well plates, per cent inhibition versus DMSO
Settings: 48 h, 5 µM, inhibitor

Row | Compound | % Inhibition | % Inhibition (% Inhibition)
1 | NC(=O)c1cccc(Nc2nccc(Nc3ccc(Oc4cccc5ccccc45)cc3)n2)c1 [TCMDC-138599] | -18.47% | 
2 | COc1ccc2ncc(F)c(C(O)CN3CCC(NCc4ccc5c(n4)NC(=O)CO5)CC3)c2c1 (stereo not drawn) [TCMDC-135531] |  | 14.63%
3 | N#Cc1cccc(NC(=O)Nc2ccc(-c3ccc(-c4nc5ccc(C(F)(F)F)cc5[nH]4)cc3)cc2)c1 [TCMDC-133190] | -5.798% | 
4 | c1ccc(Oc2cccc(Nc3ccnc4ccccc34)c2)cc1 [TCMDC-137251] | 14.27% | 
5 | NC(N)=NC(=O)Nc1ccc(Cl)c(Cl)c1 [TCMDC-124295] | -4.176% | 
6 | Cc1cccc(C(=O)N2CCN(Cc3cccc(NC(=O)c4ccco4)c3)CC2)c1 [TCMDC-136323] | 80.03% | 
7 | COc1ccc2nccc(N3CCC(SCCNCc4ccc5c(n4)NC(=O)CS5)C3)c2n1 (stereo not drawn) [TCMDC-134285] | -20.26% | 
8 | Oc1c(CN2CCC(Cc3ccccc3)CC2)cc(Cl)c2cccnc12 [TCMDC-124594] | 97.81% | 
9 | CCOCc1cnc(C)nc1CNC(=O)c1c(C)[nH]c2ccc(C)cc12 [TCMDC-125780] | 11.26% | 
10 | CCn1cc2c3c(cc(C(=O)N[C@@H](Cc4ccccc4)[C@H](O)CNC4CCOCC4)cc31)N(C)S(=O)(=O)CC2 [TCMDC-135785] | -5.565% | 
11 | CC(C)(C)n1nnnc1C(c1cccnc1)N(Cc1ccccc1)Cc1ccc(Cl)cc1 (stereo not drawn) [TCMDC-123530] | 11.45% | 
12 | CS(=O)(=O)Nc1cccc(-c2cnc3[nH]cc(-c4cc(N)cc(C(=O)O)c4)c3c2)c1 [TCMDC-136220] | 11.92% | 
13 | Cc1ccc(NC(=O)NC2CCN(CCCCCNC(=O)/C=C/c3ccc(Cl)c(Cl)c3)CC2)cc1C [TCMDC-135708] | -56.47% | 
14 | CNC(=O)c1cnc(Nc2ccc(OCC(O)CN(C)C)cc2)nc1Nc1cccc(Br)c1 (stereo not drawn) [TCMDC-141388] | 25.03% | 
15 | O=[N+]([O-])c1cccc(CNCC2CCC(CNCc3cccc([N+](=O)[O-])c3)CC2)c1 (stereo not drawn) [TCMDC-141176] | 8.201% | 
16 | Nc1ccc2nc(C=Cc3ccccc3)[nH]c2c1 [TCMDC-124430] | 29.38% | 
17 | COc1ccc2c(NN=Cc3cccnc3)ccnc2c1 [TCMDC-142029] | 1.197% | 
18 | O=C(NC1CCN(Cc2ccccc2)CC1)c1cc(-c2cccnc2)nc2ccc(Cl)cc12 [TCMDC-125223] | -0.2191% | 
19 | Cc1nc2c(-n3cc(Cn4ccnc4)c4ccccc43)ncnc2n1-c1ccc(Cl)cc1Cl [TCMDC-136514] | 37.26% | 
20 | CCNC(C)(C)CN(Cc1ccc(-c2ccc(C(F)(F)F)cc2)cc1)C(=O)Cn1c(SCc2ccc(F)cc2)nc(=O)c2c1CCC2 [TCMDC-140977] | 131.5% | 
21 | O=C(c1cccc(-c2noc(C(F)(F)F)n2)c1)N1CCN(C(=O)c2ccc3cc[nH]c3c2)CC1 [TCMDC-132422] | 0.1652% | 
22 | COc1ccccc1-c1ccc(C(=O)NCC2CCCN(Cc3cccc(C(F)(F)F)c3)C2)s1 (stereo not drawn) [TCMDC-134360] | 55.62% | 
23 | O=C(CCCCCNC(=O)c1ccc(O)c(-c2ccc(Cl)c(Cl)c2)c1)NCCc1ccc(Cl)c(Cl)c1 [TCMDC-140870] | 6.745% | 

Row | Compound | % Inhibition | % Inhibition (% Inhibition)
24 | Cc1nn(CCOC(=O)NC(NCC2COc3ccccc3O2)C(Cl)(Cl)Cl)cc1[N+](=O)[O-] (stereo not drawn) [TCMDC-124139] | 72.15% | 
25 | CC[C@H]1CN2CC[C@H]1C[C@H]2[C@H](O)c1cc(-c2ccc(C)cc2)nc2ccc(OC)cc12 [TCMDC-141192] | 31.69% | 
26 | Cc1cc(-c2ccc(NC(=O)N3CCc4cc(Cl)c(N5CCN(C)CC5)cc43)cc2)ccc1C#N [TCMDC-139292] | 55.12% | 
27 | CCCCCC(C)(C)NC[C@@H](O)[C@H](Cc1ccccc1)NC(=O)c1cc(NCC)cc(N2CCCC2=O)c1 [TCMDC-138912] | 10.89% | 
28 | O=C1C(=Cc2cc(Cc3ccccc3)ccc2O)SC(=S)N1Cc1ccccc1 [TCMDC-124107] | 17.72% | 
29 | CCCNCc1ccc(-c2ccc(CN(CCOC)C(=O)c3cccc(C#N)c3)cc2)nc1 [TCMDC-141538] | 90.8% | 
30 | Nc1ccnc(N2CCC(CCOc3cc(C(F)(F)F)nc4c(C(F)(F)F)cccc34)CC2)c1 [TCMDC-141364] | 15.98% | 
31 | O=[N+]([O-])c1ccc(NC(=NCCOc2ccccc2)Nc2ccccc2Br)c(O)c1 [TCMDC-139982] | 18.66% | 
32 | Cn1cnc(CCNC(=O)c2cccc(-c3csc(-c4nc5ccccc5[nH]4)c3)c2)c1 [TCMDC-132501] | 74.26% | 
33 | CCCCCCNc1c2ccccc2nc2ccccc12 [TCMDC-123957] | -50.01% | 
34 | O=C(/C=C/c1ccc(Cl)c(Cl)c1)NCCCCCCN1CCN(C(=O)Nc2cc(F)cc(F)c2)CC1 [TCMDC-135832] | -49.78% | 
35 | O=C1CC(C(=O)Nc2cccc(-c3cccc(-c4nc5ccccc5[nH]4)c3)c2)c2ccccc2N1 (stereo not drawn) [TCMDC-137096] | 26.75% | 
36 | Cc1noc(C)c1-c1ccc2c(Nc3cccc4c3-c3ccccc3C4=O)c(C(=O)NCc3ccccc3I)cnc2c1 [TCMDC-136308] | 93.19% | 
37 | Fc1cccc(COc2ccc(Nc3ncnc4sc(C#CCNC5CCCC5)cc34)cc2Cl)c1 [TCMDC-138786] | -17.57% | 
38 | COc1ccc(CCNCCCCCCNCCc2ccccc2Cl)cc1OC [TCMDC-131273] | 87.94% | 
39 | COc1ccc(S(=O)(=O)N2CCCc3ccc(Br)cc32)cc1N1CCN(C(=O)C(Cl)(Cl)Cl)CC1 [TCMDC-139339] | 22.46% | 
40 | Cc1ccc(O)c(-c2cc(C(=O)Nc3ccc(S(=O)(=O)N4CCCCCC4)cc3)[nH]n2)c1 [TCMDC-125201] | -31.36% | 
41 | COc1ccc2ncc(F)c(CCN3CC(O)C(CNCc4nc5c(cc4Cl)OCC(=O)N5)C3)c2n1 (stereo not drawn) [TCMDC-136076] |  | 36.95%
42 | Cc1cc(CN2CCCC(OC(c3ccc(F)cc3)c3ccc(F)cc3)C2)ccc1O (stereo not drawn) [TCMDC-136168] | 43.13% | 
43 | O=C(NCCN1CCCC1)c1ccc(-c2ccc(-c3nc4ccccc4[nH]3)s2)cc1 [TCMDC-132314] | 24.13% | 
44 | CCC(CC)(Cc1ccccc1)NC(=O)[C@H](CC1CCCCC1)Nc1ccc(C#N)c2ccccc12 [TCMDC-136634] | -0.7992% | 
45 | COc1ccc(CCCc2nc(N)nc(N)c2-c2ccc(Cl)cc2)cc1 [TCMDC-137358] | -7.157% | 
